Source: PubChem BioAssay
Most compounds without a hit are left out; they make up all but 3.2% or so of the library.
Coupling enz – inhibits coupling enzyme system, counter-screen for aldolase hits. coupling enzyme system counterscreen, AmpLite Red fluorescence. activity change, negative = inhibition, % at 58.2 µM, hits read low. 290,000 tested, 0.67% active. AID 2472; in the data active means activity change below about -30%
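Fluorescence at 525 nm excitation and 598 nm emission measured inhibition of the coupled detection system without aldolase. Compounds (at 57.5 uM final) were preincubated 10 min at room temperature with coupling enzyme reagent before a 20 min substrate/AmpLite Red step.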
USP1 inh – USP1/UAF1 (human) deubiquitinase inhibition. O94782. recombinant USP1/UAF1, Ub-Rhodamine cleavage fluorescence. Potency, µM (titrated, usually from 57.1 µM), inactives show at the top dose activity change, negative = inhibition, usual class: inhibitors. 390,000 tested, 0.23% active. AID 743255; further: potency means the concentration at half of the fitted maximal effect; nearly all actives have a fitted effect of over 60% in size
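USP1/UAF1 complex (1 nM) preincubated 15 min at room temperature with compound, then Ub-Rho substrate (150 nM final) added. Kinetic fluorescence at 480/540 nm over 6 reads at 60 s intervals; 50 mM HEPES pH 7.8, 0.5 mM EDTA, 0.1 mg/ml BSA, 1 mM TCEP, 0.01% Tween-20.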
VDR inhibitor – blocks the human vitamin D receptor | P11473 | VDR-SRC2-3 peptide fluorescence polarization, 2 h | Potency, µM, without a hit: max response, negative = inhibition, usual class: inhibitors | 400,000 tested, 0.93% active | AID 504847; further: potency means the concentration at half of the fitted maximal effect
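Measured by FP: displacement of SRC2-3 coactivator peptide from VDR by library compounds, following a two-hour ambient incubation.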
USP2a inh – blocks human ubiquitin-specific protease USP2a | USP2 core, Ub-CHOP2 coupled fluorogenic reporter, 485/531 | AID 463254 | O75604 | 330,000 tested, 0.01% active | Potency, µM (top dose mostly 38.3 µM), for the others: at the top dose activity change, negative = inhibition, usual class: inhibitors;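 further: potency means the concentration at half of the fitted maximal effect; plate controls were DMSO wells for no effect and full inhibition by NEM control for full effect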
Target sequence (O75604 whole entry, looked up): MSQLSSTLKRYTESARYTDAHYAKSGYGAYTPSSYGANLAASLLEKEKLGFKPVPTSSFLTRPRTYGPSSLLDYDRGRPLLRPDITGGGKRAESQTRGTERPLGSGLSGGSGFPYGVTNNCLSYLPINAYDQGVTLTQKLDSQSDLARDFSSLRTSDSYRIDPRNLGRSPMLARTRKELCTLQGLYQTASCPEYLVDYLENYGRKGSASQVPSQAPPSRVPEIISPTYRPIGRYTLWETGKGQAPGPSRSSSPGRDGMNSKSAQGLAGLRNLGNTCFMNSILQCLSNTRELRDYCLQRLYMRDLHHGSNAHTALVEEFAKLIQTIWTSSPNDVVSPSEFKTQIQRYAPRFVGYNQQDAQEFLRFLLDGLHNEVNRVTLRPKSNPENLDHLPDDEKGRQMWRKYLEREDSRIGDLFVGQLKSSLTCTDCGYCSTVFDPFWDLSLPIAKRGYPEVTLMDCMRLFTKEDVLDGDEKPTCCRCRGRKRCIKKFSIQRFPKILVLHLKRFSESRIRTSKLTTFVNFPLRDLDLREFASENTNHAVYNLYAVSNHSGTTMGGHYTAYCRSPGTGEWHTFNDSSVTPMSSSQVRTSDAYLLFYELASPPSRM
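USP2 core (10nM final) preincubated 30min RT with compound in 20mM Tris-HCl pH 8.0, 2mM CaCl2, 2mM beta-mercaptoethanol, 0.05% CHAPS; 25nM Ub-CHOP2 plus 25nM reporter substrate added, fluorescence (Ex485/Em531) read after 60min.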
GALK inhibitor – inhibitors of human galactokinase. 270,000 tested, 0.007% active. Potency, µM (highest dose often 57.5 µM), for inactives: at the top dose activity change, negative = inhibition, usual class: inhibitors. Purified GALK, Kinase-Glo residual ATP luminescence; further: potency means the concentration at half of the fitted maximal effect
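Kinase-Glo Plus luminescence measured ATP left after a 1 h room-temperature reaction. The reaction used 5 nM GALK, 100 uM galactose and 35 uM ATP at pH 8.0 (20 mM HEPES, 5 mM MgCl2, 60 mM NaCl, 1 mM DTT, 0.01% BSA).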
PLK1 PBD inh – blocks phosphopeptide binding to human PLK1 polo-box domain | Plk1 PBD binding of FITC phosphopeptide, fluorescence polarization | Potency, µM, for inactives: max response, negative = inhibition, usual class: inhibitors | 360,000 tested, 2.8% active | AID 720504; further: potency means the concentration at half of the fitted maximal effect; series mostly up to about 57 µM; nearly all actives have a fitted effect of over 65% in size
An asterisk follows results filed as active; u = inconclusive; x = no result shown; ! = a repeat was not active. Unless noted, the call rests on the fitted dose curve; in most records, active means well fitted curve in the direction sought with a large enough effect; inconclusive means small, poorly fitted or top-dose-only effect, or another doubt; inactive means no such curve, though single readings can be large; an effect the other way counts as inactive or inconclusive. Unless noted, on the % scale 0 is the no-effect control and ±100 the full control effect.

SMILES	Coupling enz	USP1 inh	VDR inhibitor	USP2a inh	GALK inhibitor	PLK1 PBD inh
CCOC(=O)Cn1cnc2c(cnn2-c2ccc(C)c(C)c2)c1=O	x	-20.2%	15.4%	x	x	x
CCN(CC)C(=O)c1cc(Cl)ccn1	0.6	-13.7%	-20.6%	0.8%	1.8%	11.9µM*
CCCc1c(C)c2cccc(C)c2[nH]c1=O	-0.4	6.4%	3.4%	3.7%	3.2%	-6.8%
O=C(CNc1cccc(F)c1)Nc1cccc(S(=O)(=O)N2CCCCC2)c1	x	-19.1%	4.4%	0.0%	x	5.3%
c1coc(-c2ccc3nncn3c2)c1	x	x	x	x	x	15µM*
O=C(O)c1cccc(-n2cccc2/C=C2\NC(=O)N(Cc3ccc(F)cc3)C2=O)c1	10.7	-10.7%	-19.6%	-1.0%	-6.7%	u
C=CCNc1nc(-c2ccc3c(c2)OCCO3)cs1	x	-7.5%	-4.8%	x	x	-18.1%
CCCS(=O)(=O)c1nc(S(=O)(=O)c2ccc(C)cc2)c(N2CCN(C)CC2)s1	-0.1	-18.3%	17.8%	3.9%	-0.6%	-9.5%
COc1cc(OC)cc(-c2nnc(SCc3ccc(C(=O)O)cc3)o2)c1	11.3	-14.9%	u	-0.3%	-5.2%	18.9µM*
COC(=O)c1nc2ccc(N3CCOCC3)cc2c(C)c1C(=O)OC	-50.5*	-19.2%	-23.2%	5.5%	-4.1%	-4.7%
Cc1ccc(CNC(=O)CSc2nc(N3CCCCC3)nc(N3CCCCC3)n2)cc1	0.9	-19.3%	-2.3%	0.9%	-0.2%	26.7µM*
COc1cc(NC(=O)c2cccs2)c(OC)cc1NC(=O)CCC(=O)Nc1cccc2ncccc12	2.4	-24.4%	u	9.3%	1.1%	1.6%
Cc1cc(C)c(CN2CCC(N3CCC(C(=O)NCC4CCCO4)CC3)CC2)cc1C (centres undefined)	0.0	-24.9%	u	-0.6%	-0.8%	29.9µM*
C[C@H]1CN([C@@H](C)CO)C(=O)CCCn2nncc2CO[C@H]1CN(C)S(=O)(=O)c1cccc(C#N)c1	x	-20.1%	x	x	x	-3.5%
COc1cccc(NC(=O)[C@H](CC(C)C)NC(=O)[C@@H]2Cc3ccccc3CN2)c1	x	-0.4%	4.7%	-0.2%	5.7%	-15.8%
Cc1ccc(C(=O)ON=C2CCN(S(=O)(=O)c3ccccc3)CC2)cc1	-1.2	-8.4%	u	3.4%	0.1%	26.7µM*
CN(C)C(=O)c1ccc(-c2nccc(NCc3cccs3)n2)cc1	3.8	x	44.7µM*	x	x	x
O=C1/C(=C/c2cccs2)CCC/C1=C\c1cccs1	x	-7.4%	13.1%	0.0%	-7.3%	0.0%
COc1ccc(OC)c(NC(=O)C2(C)CCN2Cc2ccc(OC)c3ccccc23)c1 (centres undefined)	x	x	x	x	x	-2.6%
Nc1ccc(C(=O)n2c3ccccc3c3ccccc32)cc1	-4.8	-20.5%	-9.8%	4.1%	-0.3%	-20.9%
COC(=O)c1ccccc1CSc1nsc(/C=C/N(C)C)c1C#N	-5.6	-16.6%	u	-9.7%	7.3%	9.47µM*
O=C(Nc1ccc2snnc2c1)Nc1cccc2ccccc12	-3.6	-1.4%	-10.7%	-8.3%	-1.6%	29.9µM*
O=C(CN1CCN(S(=O)(=O)c2ccc(Br)cc2)CC1)N/N=C/c1ccc(Br)s1	2.5	-6.5%	-1.1%	-10.7%	-1.4%	23.8µM*
CCc1ccc(S(=O)(=O)NC(=S)Nc2ccccc2)cc1	0.2	-9.4%	u	9.3%	-3.3%	26.7µM*
CCn1nc(C)cc1C(=O)Sc1ccc(Cl)cc1Cl	1.2	-9.0%	79.4µM*	0.4%	-0.3%	18.9µM*
SMILES	Coupling enz	USP1 inh	VDR inhibitor	USP2a inh	GALK inhibitor	PLK1 PBD inh
Oc1ccc2ccccc2c1C=NCc1cn2ccsc2n1	-35.2*	-6.6%	8.8%	-1.7%	1.1%	u
COc1ccc(NC(=O)c2nc(S(=O)(=O)Cc3ccc(C)cc3)ncc2Cl)cc1	x	-17.2%	u	x	x	x
COc1cccc(CNC(=O)CC(c2ccc(F)cc2)N2Cc3ccccc3C2=O)c1 (centres undefined)	x	12.3%	5.8%	x	x	x
CCOC(=O)C1CCN(Cc2ccc(O)c3ncccc23)CC1	-8.0	-15.2%	3.8%	1.0%	-1.2%	26.7µM*
CCOC(=O)c1c(C)oc2c1c(/C=N/c1ccccn1)c(O)c1ccccc12	x	x	-26.2%	x	x	x
C=CCN1C(=O)/C(=C/c2ccc(OC(C)=O)c(OCC)c2[N+](=O)[O-])SC1=S	-17.7	14.1µM*	-9.0%	-13.9%	u	-18.6%
CC(C)c1ccc(NC(=O)CSc2ncc3c(n2)-c2ccccc2N(C)S3(=O)=O)cc1	x	-3.9%	-11.8%	x	x	x
COc1ccccc1NS(=O)(=O)c1cc(NC(=O)c2sccc2C)ccc1N1CCCC1	-8.1	-13.1%	89.1µM*	6.6%	0.1%	6.7µM*
S=c1cnc2ccccc2[nH]1	3.7	-13.2%	u	0.4%	-1.8%	11.9µM*
CC1(OC(=O)c2ccc(Cl)nc2)C(=O)C=C2C=C(c3ccc(C#N)cc3)OC=C2C1=O (centres undefined)	1.3	x	89.1µM*!	x	x	x
COc1ccc(-n2nc3cc(C)c(NC(=O)c4ccc(C)cc4C)cc3n2)cc1Cl	x	-18.4%	-6.8%	x	x	x
C/C(=N\NC(=O)c1ccncc1)c1ccc(N(C)C)cc1	-3.1	-24.4%	7.3%	3.3%	1.0%	26.7µM*
Cc1nc(NCCc2ccccc2)sc1C(=O)N(C)C	-0.3	-13.4%	-26.2%	-1.0%	0.9%	18.9µM*
COc1ccc(CNC(=O)CCc2nnc3ccc(NCCCN4CCCC4=O)nn23)cc1	-0.1	-19.4%	-1.0%	2.6%	-2.3%	0.8%
COc1ccc(N2C(=O)CC(Sc3nnnn3-c3ccc(F)cc3)C2=O)cc1 (centres undefined)	4.2	-14.9%	-8.6%	9.2%	-2.3%	u
NS(=O)(=O)c1ccc(NC(=O)NC2CCCCC2)cc1	4.3	-13.7%	-0.8%	-1.6%	0.5%	0.5%
CCN(CC(=O)NC(C)C)C(=O)c1ccc(S(=O)(=O)N(C)c2ccccc2OC)cc1	-0.3	2.6%	u	-2.2%	4.5%	2.99µM*
O=C(c1cc(COc2c(F)cccc2F)on1)N1CCN(C2CCCCC2)CC1	x	-1.5%	-4.3%	0.9%	-1.7%	23.8µM*
Cc1[nH]nc(SCC(=O)NCc2ccc(Cl)cc2)c1[N+](=O)[O-]	1.5	-16.2%	-16.0%	2.7%	1.1%	-6.4%
N#Cc1c(N)nc(SC2CCCCC2=O)c(C#N)c1-c1ccco1 (centres undefined)	x	0.3%	4.4%	x	x	-20.7%
CNC[C@H](O)c1cccc(O)c1	1.1	-26.7%	8.7%	3.2%	-0.6%	-6.1%
COc1ccc(OC)c(C2C(C(=O)c3ccc(C)o3)=C(O)C(=O)N2c2cc(C)on2)c1 (centres undefined)	x	-12.6%	u	1.3%	-2.7%	23.8µM*
